# Screening results (PubChem)
# MEX-5 binding = MEX-5 zinc finger RNA-binding disruptors – biochemical, C. elegans, fluorescence polarization, MLPCN library, primary screen. Zinc finger protein mex-5 (Caenorhabditis elegans), Q9XUB2. MEX-5/FITC-TCR2 RNA binding; active compounds read low. activity score (negative = inhibition of binding), % at 10 µM. 300,000 compounds, 0.38% hits. AID 1832, 2009;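 active means inhibition past about -25% in most replicates, and total fluorescence under double the plate's negative control median, limit read from the data; inconclusive means replicates evenly split on the limit, or fluorescence at least double controls; inactive means too little inhibition in most replicates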
# EBV gp42 block = Epstein-Barr virus gp42 inhibitors, primary screen, biochemical, uHTS, fluorescence polarization | Glycoprotein 42 (Epstein-Barr virus (strain AG876)), Q1HVG2 | Fluorescence polarization binding assay, mP read-out | inhibition, % (tested at 21.74 µM) | 220,000 compounds, 0.42% hits | AID 1085, 2008; in the data active means inhibition above about 50%
# MCL1-BIM inh = inhibitors of MCL1 binding to BIM-BH3, primary screen, biochemical, fluorescence polarization | Induced myeloid leukemia cell differentiation protein Mcl-1 (Homo sapiens), Q07820 | GST-MCL1 / FITC-Bim-BH3 fluorescence polarization | inhibition, % at 10.9 µM | 320,000 compounds, 0.68% hits | AID 2057, 2009;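 active means inhibition above the mean inhibition of all tested compounds plus 3 SD, set per campaign, cut at about 40% in these data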;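 further: higher means more loss of mP so more displacement of Bim peptide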
# Target sequence (Q07820 whole entry, looked up): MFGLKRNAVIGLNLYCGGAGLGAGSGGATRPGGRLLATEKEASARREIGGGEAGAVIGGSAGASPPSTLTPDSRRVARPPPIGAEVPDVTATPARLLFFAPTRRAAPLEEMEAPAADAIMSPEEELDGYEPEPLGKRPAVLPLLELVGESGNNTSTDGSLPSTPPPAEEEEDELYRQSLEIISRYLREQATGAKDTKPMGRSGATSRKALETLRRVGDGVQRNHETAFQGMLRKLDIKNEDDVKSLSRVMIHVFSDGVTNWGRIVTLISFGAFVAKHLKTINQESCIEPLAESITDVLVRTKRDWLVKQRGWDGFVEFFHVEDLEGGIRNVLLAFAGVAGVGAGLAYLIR
# BCLXL inh = inhibitors of human Bcl-xL, primary screen, biochemical, fluorescence polarization, HTS; Bcl-2-like protein 1 (Homo sapiens), Q07817; GST-Bcl-xL / FITC-Bim BH3 peptide fluorescence polarization; inhibition, % at 10.9 µM; 320,000 compounds, 0.7% hits; AID 2129, 2009;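 active means inhibition above the mean of all tested compounds plus 3 SD, cutoff set per campaign, cut at about 30% in these data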;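 further: inhibitors lower millipolarization by displacing the labeled peptide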
# Target sequence (Q07817 whole entry, looked up): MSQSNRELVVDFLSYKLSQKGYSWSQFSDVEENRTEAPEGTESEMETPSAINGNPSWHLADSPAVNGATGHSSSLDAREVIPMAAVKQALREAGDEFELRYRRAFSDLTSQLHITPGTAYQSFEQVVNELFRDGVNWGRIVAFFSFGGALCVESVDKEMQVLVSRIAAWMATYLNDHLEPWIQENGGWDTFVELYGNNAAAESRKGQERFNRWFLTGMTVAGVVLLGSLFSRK
# E coli Lon inh = inhibitors of E. coli Lon protease, primary screen, biochemical, fluorescence polarization; 360,000 compounds, 0.42% hits; purified E. coli Lon protease; inhibition, % at 7.94 µM; P0A9M0; in the data active means inhibition above about 13%, passing the limit was not always enough
# GLD-1 RNA inh = GLD-1/TGE RNA complex disruptors, primary screen, biochemical, fluorescence polarization | Female germline-specific tumor suppressor gld-1 (Caenorhabditis elegans), Q17339 | purified GLD-1 + fluorescein TGE RNA | inhibition, % at 5.96 µM | 320,000 compounds, 0.44% hits | AID 2280, 2010;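 active means percent inhibition above a per-plate cutoff, the plate mean of test compounds plus 3 SD, cut at about 30% in these data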
# BCLXL inh confirm = Bcl-xL inhibitors blocking Bim BH3 binding, confirmation, counter-screen for MCL1 inhibitor project, biochemical, fluorescence polarization; shares compounds with MCL1-BIM inh; GST-Bcl-xL / FITC-Bim BH3 peptide FP binding; inhibition, % at 10.9 µM; 1,700 compounds, 54% hits;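 active means inhibition above a cutoff equal to the mean inhibition of all tested compounds plus 3 SD, cut at about 30% in these data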
# MCL1 BIM confirm = inhibitors of MCL1 binding to BIM-BH3, confirmation, biochemical, fluorescence polarization, triplicate | shares compounds with MCL1-BIM inh | AID 2168, 2009 | inhibition, % at 10.9 µM | GST-MCL1 / FITC-Bim-BH3 fluorescence polarization | 1,700 compounds, 61% hits;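 active means inhibition above the average of all tested compounds plus 3 SD, cut at about 40% in these data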
# Hits are given with their value; . = inactive; ? = inconclusive; / = not tested or not shown; + = active, no number. Only some compounds are listed: those with a hit (about 1.4% of all), similar ones and a draw of the others.
SMILES,MEX-5 binding,EBV gp42 block,MCL1-BIM inh,BCLXL inh,E coli Lon inh,GLD-1 RNA inh,BCLXL inh confirm,MCL1 BIM confirm
O=C1/C(=C/C=C/c2ccccc2)Oc2c1ccc(O)c2CN1CCN(CCO)CC1,.,.,.,.,.,.,/,/
CCCCNC(=O)Oc1c(Br)cc2sc(=O)oc2c1Br,/,.,77,.,/,.,36,58
CN1CCc2c(sc(NC(=O)c3cc(Cl)sc3Cl)c2C(N)=O)C1,.,/,48,.,.,.,.,.
CCCCn1c(SCC(=O)Nc2ccc3c(c2)CCC3)nc2ccccc2c1=O,.,.,.,.,.,.,/,/
N#Cc1c(-c2ccccc2)cc(-c2ccc3c(c2)OCO3)[nH]c1=O,/,/,.,.,.,.,/,/
Cn1c(=O)[nH]c2c(Cl)nccc21,.,.,.,.,.,.,/,/
Cc1c(NCc2nc3ccccc3[nH]2)c(=O)n(-c2ccccc2)n1C,.,.,55,.,.,.,41,55
COCCN1C=C2C(=O)C(C)(OC(=O)CCC(=O)OC)C(=O)C=C2C=C1C1CC1 (stereo not given),.,.,.,.,.,.,/,/
CC(=O)Nc1ccc(S(=O)(=O)NCc2nc(-c3cccc(C)c3)no2)cc1,?,/,.,.,.,.,/,/
O=C(CN1CCCCCC1)N/N=C/c1ccc(Cl)c(Cl)c1,.,.,.,.,.,.,/,/
COc1cc(N)c(Cc2nccc3cc(OC)c(OC)cc23)cc1OC,.,.,121,115,.,.,.,.
O=c1oc2ccccc2nc1/C=C(O)/C=C\c1ccccc1,.,.,69.0,56.7,.,34.5,.,.
CC(C)(C)C(=O)[C@@H]1[C@@H]2C(=O)N(Cc3ccccc3)C(=O)[C@@H]2[C@H]2c3ccccc3C=CN12,/,.,/,/,/,/,/,/
O=c1[nH]c(SCc2nc3c(cnn3-c3ccccc3)c(=O)[nH]2)nc2ccccc12,/,.,/,/,.,/,/,/
Cn1cc(/C=C2\SC(=O)NC2=S)c2ccccc21,.,72,60,62,.,.,74,82
O=C(OCC(=O)N1CCN(C(=O)c2ccco2)CC1)c1cc(-c2ccco2)nc2ccccc12,.,76,82,31,.,.,.,73
O=C1C(=Cc2ccc(Br)o2)C(=O)c2ccccc21,/,65,92,47,.,.,43,64
Cc1cccc(CN(C)C[C@H]2OCc3cnnn3CCCC(=O)N([C@H](C)CO)C[C@@H]2C)c1,/,/,/,/,.,/,/,/
Cc1ccc(NC(=O)c2cc(C)nn2-c2ccccc2)cc1,.,.,+,+,.,161,.,.
Cc1c(-c2ccc(O)cc2)nc2nc(-c3ccccc3)c(-c3ccccc3)nn12,.,.,112.2,118.2,/,.,43.9,54.0
CC(C)C1OC2(C)OC(=N)C1(C#N)C(C#N)(C#N)C2c1ccccc1 (stereo not given),.,.,102.9,79.9,.,79.4,31.9,47.5
COc1ccc2nc(N3C(=O)C(O)=C(C(=O)c4ccco4)C3c3ccc(C)o3)sc2c1 (stereo not given),/,/,/,/,.,/,/,/
CCN(C(=O)CN1C(=O)S/C(=C\C=C\c2ccccc2)C1=O)C1CCS(=O)(=O)C1 (stereo not given),.,/,.,.,.,.,/,/
CCOc1cccc(NC(=O)C2CC(=O)N(C)C(=Nc3cccc(F)c3)S2)c1 (stereo not given),.,.,42,.,.,.,.,.
Cn1cnnc1SCC(=O)Nc1sc2c(c1C(N)=O)CCC2,.,65.4,56.4,.,.,.,.,56.0
SMILES,MEX-5 binding,EBV gp42 block,MCL1-BIM inh,BCLXL inh,E coli Lon inh,GLD-1 RNA inh,BCLXL inh confirm,MCL1 BIM confirm
COCC(=O)N1CCC(Oc2ccc(C(=O)N3CCCCCC3)cc2)CC1,.,/,.,.,.,.,/,/
Cc1ccc(C(=O)C[n+]2cc(Br)cc(Br)c2)cc1[N+](=O)[O-],.,.,.,.,.,.,/,/
CCOc1cc(C2C3=C(CCCC3=O)N(C)C3=C2C(=O)CCC3)cc(Cl)c1O,.,.,50,.,.,.,.,.
CC(C)(C)c1ccc(S(=O)(=O)NC(=O)C2(C)CCN2C(=O)C2CC2)cc1 (stereo not given),/,/,/,/,.,/,/,/
c1coc(-c2nc3ccccc3nc2-c2ccco2)c1,?,.,60,34,.,.,34,42
Cc1cc2oc(=O)cc(CN3CCOCC3)c2cc1C(C)C,.,/,.,.,.,.,/,/
O=C(NCc1cccnc1)OC1CC2CC1[C@H]1CCCCN1C2=O (stereo not given in full),/,/,/,/,.,/,/,/
CCCOc1ccc(N)cc1N,.,.,124.4,117.3,.,.,39.9,44.5
CCN1CCc2c(sc(N)c2C(N)=O)C1,.,.,64,61,.,.,.,.
COc1ccc(NC(=O)C2CCC(=O)N2C(=O)OCc2ccccc2)cc1 (stereo not given),.,/,.,.,.,.,/,/
CN(C(=O)CS(=O)(=O)c1cn(CC(=O)N2CCCCC2)c2ccccc12)c1ccccc1,.,/,.,.,.,.,/,/
C/C(=N\NC(=O)c1cc(O)cc(O)c1)c1ccc(NC(=O)Cc2ccccc2)cc1,.,/,78.2,32.1,.,.,46.4,93.2
COc1cc(/C=C2\SC(=S)N(c3cccnc3)C2=O)ccc1O,.,.,60,.,.,.,.,44
CCOC(=O)C1=C(C)NC(C)=C(C(=O)OCC)C1C(=O)OCC(=O)NCCc1ccc(S(N)(=O)=O)cc1,.,/,.,.,.,.,/,/
Cn1c(=O)c2[nH]c(N=NN3CCCCC3)nc2n(C)c1=O,/,/,/,/,.,/,/,/
CCN1CCc2nc3sc(C(=O)Nc4cccnc4Cl)c(N)c3cc2C1,.,/,53.9,45.9,.,.,.,.
O=S(=O)(O)c1cc(O)c2c(O)c(N=Nc3cc(Cl)ccc3O)c(S(=O)(=O)O)cc2c1,-46,/,56,.,45,.,36,57
O=C(NNC(=O)c1ccc(Br)o1)c1ccc(NS(=O)(=O)c2cccs2)cc1,/,/,/,/,.,/,/,/
